From PubChem BioAssay AID485313 (National Center for Advancing Translational Sciences (NCATS), 2010) come the findings set out here.

In all, about 320,000 compounds went through this assay and about 7,600 (2.4%) were called active. Inconclusive results (about 3%) are left out. The sample as a whole holds a higher share of actives than the screen did. Values without a mark were called inactive. Calls come from the whole dose curve; as a rule, active = well fitted activation curve with a large enough effect; inconclusive = small, poorly fitted or top-dose-only effect; inactive = no such curve, though single readings can be large or run the other way.
Potency is the fitted concentration of half-maximal effect.

This assay in a line: qHTS Assay for NPC1 Promoter Activators. For activation: % of control where 0% means no effect. Note: nearly all actives have a fitted effect of over 60% in size. Conditions: Huh7 NPC1 promoter luciferase reporter, 24 h; series mostly up to 9.22 µM; activation: at the top concentration. An excerpt: NIH Chemical Genomics Center [NCGC] NIH Molecular Libraries Probe Production centers Network [MLPCN] MLPCN Grant: MH089375-01A1 Assay Submitter (PI): Yiannis A. Ioannou NCGC Assay Overview: Niemann Pick Type C (NPC) is a rare neurodegenerative lipidosis that is characterized by lipid storage in the endosomal/lysosomal system. Treatment modalities for this devastating disease are currently non-existent due to the severe obstacles associated with accessing the central nervous system with proteins or genes. The majority of mutations causing NPC disease are missense mutations that are distributed throughout the length of the NPC1 protein, with the most prevalent being the I1061T allele. Although NPC1 mutant proteins may be functional, they are typically trapped in the ER due to misfolding. […] We have developed and optimized a cell based luciferase reporter assay in 1536 well format for the identification of up-regulators of the mutant NPC1 promoter.
The NPC1 promoter is cloned in front of the luciferase reporter gene, therefore NPC promoter activation results in luciferase expression. Frozen stock of the NPC1 promoter transfected Huh7 cells were obtained from the laboratory of Dr. Yiannis Ioannou (The Mount Sinai School of Medicine, New York, NY). Cells were propagated and maintained at NCGC in medium containing RPMI-1640 supplemented with 10% FBS, 2mM L-glutamine, and 50ug/ml penicillin/streptomycin. Cells were harvested in and plated for assays in OP-MEM I reduced-serum medium supplemented with 10% FBS. The Amplite luciferase reporter gene assay kit was purchased from ABD Bioquest and prepared/stored according to manufacturers recommendations. qHTS Assay Setup: 1.#Dispensed 5ul of Huh7 cells stably expressing NPC1-luciferase at a density of 1500 cells per well 1536-well plates. 2.#Incubate cells at 37C, 5% CO2, and 95% humidity for 2 hours. 3.#Transferred 23nl per well of compound in DMSO solution. 4.#Incubated at 37C, 5% CO2, and 95% humidity for 24 hours. 5.#Dispensed 3ul per well of Amplite reagent(ABD Bioquest) per well. 6.#Incubate at ambient for 10 minutes. 7.#Read using the luminescence protocol on the ViewLux plate reader (Perkin Elmer).
On to `CC(=O)Oc1ccccc1C(=O)Nc1ncc([N+](=O)[O-])s1`, for which the Potency is 501 nM (active).

As to `CC(=O)NBr`, the “activation” value was -7.1% [at 46.1 µM]. On the same count and under the same terms, the value for `CCOC(=O)c1c(-c2ccccc2)oc2ccc(OC(=O)N(C)C)cc12` was -20.2%. With `CCOC(=O)c1ncn2c1[C@@H]1CCCN1C(=O)c1cc(OC)ccc1-2`, the “activation” value was -2.98% [at 46.1 µM]. As to `CN(C)c1ccc(NC(=O)CN2C3CCCC2CC(NC(=O)c2ccccc2)C3)cc1` (stereo not given), the “activation” value is -8.85%. On the same count and under the same terms, the value for `CN(C)C(=O)Oc1ccc(OCc2cccc[n+]2C)cc1` was 1.08%.

Take `CC(=O)c1c(O)c(C)c(O)c(Cc2c(O)c3c(c(C(=O)/C=C/c4ccccc4)c2O)OC(C)(C)C=C3)c1O`: the “activation” value is -13.6% [at 46.1 µM]. `CN(C)C(=O)Oc1ccc2c(c1)O/C(=C\c1ccccc1)C2=O`: the Potency is 1580 nM (active).

Turning to `CC[C@H]1CN2CCc3cc(OC)c(OC)cc3[C@@H]2C[C@@H]1C[C@H]1NCCc2cc(OC)c(OC)cc21`, the Potency entry is “inactive”. Turning to `CNCC[C@H](Oc1ccc(C(F)(F)F)cc1)c1ccccc1`, the Potency result is “inactive”.
